In the supplement of paper PMC8728848:
The entries come from a sample that favours the strongest signals as a whole.

What was measured:
Experiment in all cases: glycan array binding signal (z-score within array); higher = stronger binding
Details in all cases: glycan notation: IUPAC condensed, linker removed
[1] = molecular target: GalNAc(a1-3)GalNAc
In short: (§1)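 The binding signal is a Z-score computed within each array and averaged over linkers. Arrays of the same protein sequence at different concentrations or buffers were also averaged together. Data originate from 3228 arrays in the Consortium for Functional Glycomics database, kept only where the protein sequence was available.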

[2] = molecular target: GalNAc(a1-3)GalNAc(b1-3)Gal(a1-4)Gal(b1-4)GlcNAc
In short: as §1

[3] = molecular target: GlcNAc(b1-2)[GlcNAc(b1-4)]Man(a1-3)[GlcNAc(b1-4)][GlcNAc(b1-2)Man(a1-6)]Man(b1-4)GlcNAc(b1-4)GlcNAc
In short: as §1

[4] = molecular target: GlcNAc(b1-3)Gal(b1-4)GlcNAc(b1-6)[GlcNAc(b1-3)Gal(b1-3)]GalNAc
In short: as §1

[5] = molecular target: Kdn(a2-3)Gal(b1-4)[Fuc(a1-3)]GlcNAc
In short: as §1

[6] = molecular target: Man(a1-2)Man(a1-2)Man(a1-3)Man
In short: as §1

[7] = molecular target: Man(a1-2)Man(a1-2)Man(a1-6)[Man(a1-3)]Man
In short: as §1

[8] = molecular target: Man(a1-3)[Man(a1-6)]Man(a1-6)[Man(a1-3)]Man
In short: as §1

[9] = molecular target: Neu5Ac(a2-3)Gal(b1-3)GlcNAc(b1-6)GalNAc
In short: as §1

[10] = molecular target: Neu5Ac(a2-3)Gal(b1-4)GlcNAc(b1-2)[Neu5Ac(a2-3)Gal(b1-4)GlcNAc(b1-4)]Man(a1-3)[GlcNAc(b1-4)][Neu5Ac(a2-3)Gal(b1-4)GlcNAc(b1-2)[Neu5Ac(a2-3)Gal(b1-4)GlcNAc(b1-6)]Man(a1-6)]Man(b1-4)GlcNAc(b1-4)GlcNAc
In short: as §1

[11] = molecular target: Neu5Ac(a2-3)Gal(b1-4)GlcNAc(b1-2)[Neu5Ac(a2-3)Gal(b1-4)GlcNAc(b1-6)]Man(a1-6)[Neu5Ac(a2-3)Gal(b1-4)GlcNAc(b1-2)Man(a1-3)]Man(b1-4)GlcNAc(b1-4)GlcNAc
In short: as §1

[12] = molecular target: Neu5Ac(a2-3)Gal(b1-4)GlcNAc(b1-3)Gal(b1-4)GlcNAc(b1-3)Gal(b1-4)GlcNAc
In short: as §1

[13] = molecular target: Neu5Ac(a2-3)Gal(b1-4)GlcNAc(b1-3)Gal(b1-4)GlcNAc(b1-3)[Neu5Ac(a2-3)Gal(b1-4)GlcNAc(b1-3)Gal(b1-4)GlcNAc(b1-6)]GalNAc
In short: as §1

[14] = molecular target: Neu5Ac(a2-3)Gal(b1-4)GlcNAc6S
In short: as §1

[15] = molecular target: Neu5Ac(a2-3)Gal(b1-4)[Fuc(a1-3)]GlcNAc6S
In short: as §1

[16] = molecular target: Neu5Ac(a2-6)Gal(b1-4)GlcNAc(b1-2)Man(a1-3)[Neu5Ac(a2-6)Gal(b1-4)GlcNAc(b1-2)Man(a1-6)]Man(b1-4)GlcNAc(b1-4)GlcNAc
In short: as §1

[17] = molecular target: Neu5Ac(a2-6)Gal(b1-4)GlcNAc(b1-2)Man(a1-6)[Gal(b1-4)GlcNAc(b1-2)Man(a1-3)]Man(b1-4)GlcNAc(b1-4)GlcNAc
In short: as §1

[18] = molecular target: Neu5Ac(a2-6)Gal(b1-4)GlcNAc(b1-2)Man(a1-6)[GlcNAc(b1-2)Man(a1-3)]Man(b1-4)GlcNAc(b1-4)GlcNAc
In short: as §1

[19] = molecular target: Neu5Ac(a2-6)Gal(b1-4)GlcNAc(b1-2)[Neu5Ac(a2-6)Gal(b1-4)GlcNAc(b1-4)]Man(a1-3)[GlcNAc(b1-4)][Neu5Ac(a2-6)Gal(b1-4)GlcNAc(b1-2)[Neu5Ac(a2-6)Gal(b1-4)GlcNAc(b1-6)]Man(a1-6)]Man(b1-4)GlcNAc(b1-4)GlcNAc
In short: as §1

[20] = molecular target: Neu5Ac(a2-6)GalNAc
In short: as §1

[21] = molecular target: Neu5Ac(a2-6)GalNAc(b1-4)GlcNAc
In short: as §1

[22] = molecular target: Neu5Ac(a2-6)GalNAc(b1-4)GlcNAc6S
In short: as §1

[23] = molecular target: Neu5Ac(a2-8)Neu5Ac(a2-3)Gal(b1-4)GlcNAc
In short: as §1

[24] = molecular target: Neu5Ac(a2-8)Neu5Ac(a2-8)Neu5Ac(a2-3)[Gal(b1-3)GalNAc(b1-4)]Gal(b1-4)Glc
In short: as §1

[25] = molecular target: Neu5Gc(a2-3)Gal(b1-4)GlcNAc
In short: as §1

[26] = molecular target: Neu5Gc(a2-8)Neu5Ac(a2-3)Gal(b1-4)GlcNAc
In short: as §1

[27] = molecular target: Neu5Gc(a2-8)Neu5Gc(a2-6)Gal(b1-4)GlcNAc
In short: as §1

B1: DCIR1 (Mus musculus), Q9QZ15 (protein)
chain: MASEITYAEVKFKNESNSLHTYSESPAAPREKPIRDLRKPGSPSLLLTSLMLLLLLLAITFLVAFIIYFQKYSQLLEEKKAAKNIMHNELNCTKSVSPMEDKVWSCCPKDWRLFGSHCYLVPTVSSSASWNKSEENCSRMGAHLVVIQSQEEQDFITGILDTHAAYFIGLWDTGHRQWQWVDQTPYEESITFWHNGEPSSGNEKCATIIYRWKTGWGWNDISCSLKQKSVCQMKKINL
glycan array binding signal (z-score) [1]: -0.78
glycan array binding signal (z-score) [2]: 2.31
glycan array binding signal (z-score) [3]: -0.101
glycan array binding signal (z-score) [4]: -0.947
glycan array binding signal (z-score) [5]: 2.92
glycan array binding signal (z-score) [6]: -0.962
glycan array binding signal (z-score) [7]: 4.44
glycan array binding signal (z-score) [8]: 0.267
glycan array binding signal (z-score) [9]: 0.265
glycan array binding signal (z-score) [10]: -0.887
glycan array binding signal (z-score) [11]: 0.375
glycan array binding signal (z-score) [12]: -0.844
glycan array binding signal (z-score) [13]: 1.36
glycan array binding signal (z-score) [14]: 0.145
glycan array binding signal (z-score) [15]: -0.532
glycan array binding signal (z-score) [16]: -0.079
glycan array binding signal (z-score) [17]: -0.16
glycan array binding signal (z-score) [18]: 2.04
glycan array binding signal (z-score) [19]: -0.823
glycan array binding signal (z-score) [20]: 2.86
glycan array binding signal (z-score) [21]: -0.517
glycan array binding signal (z-score) [22]: -0.058
glycan array binding signal (z-score) [23]: -1.1
glycan array binding signal (z-score) [24]: 2.88
glycan array binding signal (z-score) [25]: -0.678
glycan array binding signal (z-score) [26]: -1.04
glycan array binding signal (z-score) [27]: -0.802
